Shown are actives, neighbours in structure and some others; about 3.4% of the full set was active somewhere.
GPR151 ag: activators of human GPR151, primary screen, cell-based, PathHunter beta-arrestin, luminescence; G-protein coupled receptor 151 (Homo sapiens), Q8TDV0; PathHunter beta-arrestin GPR151 cells; activation, % at 11.2 µM; 1% of 650,000 active; AID 1508602, 2020; in the data active = activation above about 4.9%;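 note: 0% = median of compound wells and 100% = cells with positive control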
FBW7 act: FBW7 E3 ligase activators, primary screen, biochemical, AlphaScreen, human | F-box/WD repeat-containing protein 7 (Homo sapiens), Q969H0 | AlphaScreen FBW7–phospho-cyclin E peptide binding, activator screen | 0.13% of 650,000 active | normalized activity (activation), % at 26.1 µM; in the data active = normalized activity above about 1.9%;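 note: purified mutant Fbw7 with reduced substrate affinity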
TEAD-YAP inh: TEAD-YAP interaction inhibition, primary screen, TEAD-YAP interaction inhibitor project, luminescence, HEK-TIYL cells. inhibition, % at 9.12 µM. 1.4% of 640,000 active. TEAD-Gal4/YAP UAS-luciferase luminescence; in the data active = inhibition above about 32%;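 note: 0% = median of test compound wells and 100% = reference inhibitor wells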
MITF inh: MITF inhibitors, primary screen, biochemical, AlphaScreen, human. Microphthalmia-associated transcription factor (Homo sapiens), O75030. AlphaScreen MITF homodimerization, bead proximity signal. inhibition, % at 2.6 µM. 0.91% of 650,000 active; in the data active = inhibition above about 50%;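 note: 0% = vehicle wells with protein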
Target sequence (O75030 whole entry, looked up): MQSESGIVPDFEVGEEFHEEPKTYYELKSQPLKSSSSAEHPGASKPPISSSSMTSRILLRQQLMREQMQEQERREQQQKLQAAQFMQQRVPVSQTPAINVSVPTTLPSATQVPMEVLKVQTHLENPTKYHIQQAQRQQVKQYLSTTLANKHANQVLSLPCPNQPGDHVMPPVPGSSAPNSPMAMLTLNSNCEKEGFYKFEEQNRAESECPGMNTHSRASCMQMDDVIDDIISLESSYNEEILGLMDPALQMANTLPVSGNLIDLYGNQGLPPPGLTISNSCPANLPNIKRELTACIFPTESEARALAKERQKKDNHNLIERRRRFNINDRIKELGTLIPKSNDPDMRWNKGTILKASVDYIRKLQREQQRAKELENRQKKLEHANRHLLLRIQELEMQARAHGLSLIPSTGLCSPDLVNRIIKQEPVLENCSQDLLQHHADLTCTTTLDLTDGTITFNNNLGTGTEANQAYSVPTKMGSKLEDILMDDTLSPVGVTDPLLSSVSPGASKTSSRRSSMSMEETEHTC
MITF inh conf: MITF inhibitors, retest of hits, confirmation, biochemical, AlphaScreen, triplicate; shares compounds with MITF inh; AlphaScreen MITF homodimerization, biotin/His-MITF beads; inhibition, % at 2.6 µM; 16% of 4,700 active; AID 1259372, 2018;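 active = inhibition above a cutoff derived from the DMSO control wells, cut at about 28% in these data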;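 note: 0% = MITF dimer wells with DMSO only; inhibitors lower the bead chemiluminescence by keeping MITF from dimerizing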
AS interf DR: AlphaScreen optical interference compounds, dose response, counter-screen, biochemical, HTS | shares compounds with MITF inh | IC50, µM | 6% of 480 active | AlphaScreen optical interference counterscreen, cell-free; call rule not given here
AlphaScreen intf2: AlphaScreen optical interference compounds, counter-screen for MITF inhibitor project, biochemical, triplicate. shares compounds with MITF inh. LysRS AlphaScreen counterscreen, signal interference. inhibition, % at 2.6 µM. 7.6% of 4,700 active;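 active = inhibition above a cutoff derived from the DMSO control wells, cut at about 30% in these data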
Starred values were filed as active, the others as inactive; ! = not active in a repeat.

Screening CCc1ccc(CN2CCN(Cc3ccc(CC)cc3)CC2)cc1 returned GPR151 ag 1, FBW7 act 0, TEAD-YAP inh 8, MITF inh 67*, MITF inh conf 3 and AlphaScreen intf2 4.
For COc1cc(OC)c(OC)cc1CN1CCN(C(=O)COc2cccc(C)c2)CC1 the results were GPR151 ag 0, FBW7 act 0, TEAD-YAP inh -1 and MITF inh 25.
Screening Cn1cccc1CN1CCN(C(=O)COc2ccccc2)CC1 returned GPR151 ag -1, FBW7 act 1, TEAD-YAP inh -14, MITF inh 53*, MITF inh conf 6 and AlphaScreen intf2 17.
Screening COc1cc(CN2CCN(C(=O)COc3ccccc3)CC2)cc(OC)c1OC returned GPR151 ag 0, FBW7 act 0, TEAD-YAP inh -4 and MITF inh 44.
`Cc1cccc(CN2CCN(Cc3ccccc3[N+](=O)[O-])CC2)c1` gave GPR151 ag 4, FBW7 act 0, TEAD-YAP inh -4, MITF inh 64*, MITF inh conf 13 and AlphaScreen intf2 -2.
Screening COc1cccc(CN2CCN(c3ccc(Cl)cc3)CC2)c1O returned GPR151 ag -2, FBW7 act 0, TEAD-YAP inh 12 and MITF inh 17.
COc1ccc(CN2CCN(CCO)CC2)cc1Br was read as GPR151 ag -1, FBW7 act 0, TEAD-YAP inh -2, MITF inh 77*, MITF inh conf 5 and AlphaScreen intf2 -2.
For Cc1cccc(CN2CCN(Cc3cccc(F)c3)CC2)c1 the results were GPR151 ag -1, FBW7 act 0, TEAD-YAP inh 3, MITF inh 76*, MITF inh conf 2 and AlphaScreen intf2 7.
Screening CC[C@@]1(O)C[C@H](O[C@H]2C[C@H](N(C)C)[C@H](O)[C@H](C)O2)c2c(cc3c(c2O)C(=O)c2c(O)ccc(O)c2C3=O)[C@H]1C(=O)OC returned GPR151 ag 1, FBW7 act 0, TEAD-YAP inh -9 and MITF inh 17.
Screening CC(C)N1CCN(Cc2ccc(F)cc2)CC1 returned GPR151 ag 1, FBW7 act 0, TEAD-YAP inh 6, MITF inh 55*, MITF inh conf -3 and AlphaScreen intf2 -1.
CN1C2CCC1CC(OC(=O)CNC1CCCCC1)C2 (stereo not drawn) was read as GPR151 ag 3, FBW7 act 0, TEAD-YAP inh -5, MITF inh 55*, MITF inh conf 8 and AlphaScreen intf2 14.
CCc1nnc(NC(=O)CCc2nc(C3=CCN(C)CC3)no2)s1 was read as GPR151 ag 0, FBW7 act 1, TEAD-YAP inh 3, MITF inh 58*, MITF inh conf 60* and AlphaScreen intf2 39*.
Screening O=C(O)COc1c(Br)cc(C=C2C(=O)NC(=O)NC2=O)cc1Br returned GPR151 ag 1, FBW7 act 0, TEAD-YAP inh -3 and MITF inh 10.
COc1ccccc1OCC(=O)N1CCN(Cc2nc3ccccc3[nH]2)CC1 was read as GPR151 ag 3, FBW7 act -1, TEAD-YAP inh -13, MITF inh 75*, MITF inh conf 8 and AlphaScreen intf2 22.
For CN(C)CCN(C)Cc1c[nH]c2ccccc12 the results were GPR151 ag 0, FBW7 act 0, TEAD-YAP inh 5, MITF inh 64*, MITF inh conf -1 and AlphaScreen intf2 5.
Screening CCOc1cccc(CN2CCN(Cc3ccccc3)CC2)c1O returned GPR151 ag 0, FBW7 act 0, TEAD-YAP inh -4 and MITF inh 5.
CCOc1cc(CN2CCN(Cc3ccccc3)CC2)ccc1O was read as GPR151 ag 4, FBW7 act 0, TEAD-YAP inh 1, MITF inh 56*, MITF inh conf 5 and AlphaScreen intf2 -3.
COc1ccc(Cl)cc1C(=O)Nc1ccc(Br)cc1C(=O)c1ccccc1 was read as GPR151 ag 1, FBW7 act 0, TEAD-YAP inh -2 and MITF inh -13.
`CCCCc1nc2ccccc2c(=O)n1-c1ccccc1O` gave GPR151 ag -1, FBW7 act 0, TEAD-YAP inh 11 and MITF inh 12.
`O=C(COc1ccccc1)N1CCN(Cc2ccccn2)CC1` gave GPR151 ag 1, FBW7 act 0, TEAD-YAP inh 3, MITF inh 78*, MITF inh conf -1 and AlphaScreen intf2 2.
`Nc1ccc(Oc2ccc(C(c3ccc(Oc4ccc(N)cc4)cc3)(C(F)(F)F)C(F)(F)F)cc2)cc1` gave GPR151 ag 0, FBW7 act 0, TEAD-YAP inh 20 and MITF inh 12.
For O=C(Cc1noc2ccccc12)N1CCN(Cc2nc3ccccc3[nH]2)CC1 the results were GPR151 ag 2, FBW7 act 0, TEAD-YAP inh 4, MITF inh 77*, MITF inh conf 5 and AlphaScreen intf2 17.
Screening COc1ccc(OC)c(CNCCc2c[nH]c3ccccc23)c1 returned GPR151 ag -1, FBW7 act 0, TEAD-YAP inh -1 and MITF inh 65*.
Screening CC(=O)c1ccc(N2CCN(Cc3ccccc3F)CC2)cc1 returned GPR151 ag 1, FBW7 act 1, TEAD-YAP inh -1, MITF inh 51*, MITF inh conf -4 and AlphaScreen intf2 4.
`CCOC(=O)C1C2NC(=S)N(c3ccc(C)cc3)C1(C)Oc1c(OCC)cccc12` (stereo not drawn) gave GPR151 ag 0, FBW7 act -1, TEAD-YAP inh -17, MITF inh 53*, MITF inh conf 41* and AlphaScreen intf2 26.
Screening O=P(O)(O)C(Cl)(Cl)P(=O)(O)O returned GPR151 ag 1, FBW7 act 0, TEAD-YAP inh -7, MITF inh 77*!, MITF inh conf 63* and AlphaScreen intf2 -7.
`COc1cccc(CCNCc2cc(OC)cc(OC)c2)c1` gave GPR151 ag -2, FBW7 act 0, TEAD-YAP inh -3, MITF inh 55*, MITF inh conf -4 and AlphaScreen intf2 -3.
Screening COc1cccc(CN2CCN(C(=O)COc3cccc(C)c3)CC2)c1 returned GPR151 ag 1, FBW7 act 0, TEAD-YAP inh 0, MITF inh 57*, MITF inh conf -4 and AlphaScreen intf2 3.

Screening data deposited in PubChem BioAssay by The Scripps Research Institute Molecular Screening Center.
